Experimental data reported in PubChem BioAssay AID1159580 (chemical genetic matrix, 2015).
Hit rate of the full screen: of about 5,500 compounds, about 2,000 (36%) were called active. About 18% were inconclusive and are not listed. Rule as the data show it: active = normalized growth mostly below about 0.91 (no sharp cut-off); inconclusive = no clear call, values can overlap the other calls; inactive = mostly above about 0.92. The list shows a part of the results.

Experiment: chemical genetic growth profiling, strain panel (AID 1159580);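 also: tested at 20 µM; growth read once vehicle control cultures reached saturation at 30 °C; 1 = growth at the plate median or of vehicle wells; lower values mean less growth of the strain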
Conditions: growth OD

Measured: normalized growth

C#CCCCCCCCCCCCC(=O)CC(O)COC(C)=O (centres undefined)
inactive: S. cerevisiae deletion strains, locus YJR043C, strain POL32, active compounds read low 0.865 | S. cerevisiae deletion strains, locus YKL009W, strain mrt4, active compounds read low 0.901 | S. cerevisiae deletion strains, locus YKL068W, active compounds read low 0.977 | S. cerevisiae deletion strains, locus YKL085W, strain MDH1 (second series), active compounds read low 0.958 | S. cerevisiae deletion strains, locus YKL085W, strain MDH1, active compounds read low 0.958 | S. cerevisiae deletion strains, locus YKL160W, strain elf1, active compounds read low 0.969 | S. cerevisiae deletion strains, locus YKR026C, strain gcn3, active compounds read low 0.991 | S. cerevisiae deletion strains, locus YKR091W, strain srl3, active compounds read low 0.988 | S. cerevisiae deletion strains, locus YLL001W, strain dnm1, active compounds read low 1 | S. cerevisiae deletion strains, locus YLL026W, active compounds read low 0.995 | S. cerevisiae deletion strains, locus YLL041C, strain sdh2, active compounds read low 0.989 | S. cerevisiae deletion strains, locus YLR027C, strain aat2, active compounds read low 0.994 | S. cerevisiae deletion strains, locus YLR039C, strain RIC1, active compounds read low 0.688 | S. cerevisiae deletion strains, locus YLR102C, strain apc9, active compounds read low 0.97 | S. cerevisiae deletion strains, locus YLR221C, strain rsa3, active compounds read low 0.935 | S. cerevisiae deletion strains, locus YLR258W, strain gsy2, active compounds read low 0.972 | S. cerevisiae deletion strains, locus YLR262C, strain YPT6, active compounds read low 0.655 | S. cerevisiae deletion strains, locus YLR342W, strain FKS1 (second series), active compounds read low 0.794 | S. cerevisiae deletion strains, locus YLR342W, strain FKS1, active compounds read low 0.953 | S. cerevisiae deletion strains, locus YLR357W, strain rsc2, active compounds read low 1.01 | S. cerevisiae deletion strains, locus YLR370C, strain arc18, active compounds read low 0.978 | S. cerevisiae deletion strains, locus YLR371W, strain rom2, active compounds read low 0.964 | S. cerevisiae deletion strains, locus YLR384C, strain iki3, active compounds read low 0.996 | S. cerevisiae deletion strains, locus YML016C, strain PPZ1, active compounds read low 0.994 | S. cerevisiae deletion strains, locus YML120C, strain ndi1, active compounds read low 0.986 | S. cerevisiae deletion strains, locus YML124C, strain tub3, active compounds read low 0.974 | S. cerevisiae deletion strains, locus YMR058W, strain fet3, active compounds read low 0.97 | S. cerevisiae deletion strains, locus YMR078C, strain ctf18, active compounds read low 0.961 | S. cerevisiae deletion strains, locus YMR125W, strain sto1, active compounds read low 0.979 | S. cerevisiae deletion strains, locus YMR129W, active compounds read low 0.999 | S. cerevisiae deletion strains, locus YMR205C, strain PFK2, active compounds read low 0.893 | S. cerevisiae deletion strains, locus YMR231W, strain pep5, active compounds read low 0.957 | S. cerevisiae deletion strains, locus YMR307W, strain GAS1, active compounds read low 0.99 | S. cerevisiae deletion strains, locus YNL128W, strain TEP1, active compounds read low 0.872 | S. cerevisiae deletion strains, locus YNL209W, strain ssb2, active compounds read low 0.981 | S. cerevisiae deletion strains, locus YNL248C, strain rpa49, active compounds read low 0.973 | S. cerevisiae deletion strains, locus YNL250W, strain rad50, active compounds read low 0.989 | S. cerevisiae deletion strains, locus YNL271C, strain bni1, active compounds read low 0.965 | S. cerevisiae deletion strains, locus YNL322C, strain KRE1 (second series), active compounds read low 0.985 | S. cerevisiae deletion strains, locus YNL322C, strain KRE1, active compounds read low 0.971 | S. cerevisiae deletion strains, locus YNR049C, strain mso1, active compounds read low 0.982 | S. cerevisiae deletion strains, locus YNR052C, strain pop2, active compounds read low 0.931 | S. cerevisiae deletion strains, locus YOL006C, strain TOP1, active compounds read low 0.637 | S. cerevisiae deletion strains, locus YOL012C, strain htz1 0.999 | S. cerevisiae deletion strains, locus YOR001W, strain rrp6, active compounds read low 0.966 | S. cerevisiae deletion strains, locus YOR069W, strain VPS5, active compounds read low 0.978 | S. cerevisiae deletion strains, locus YOR070C, strain gyp1, active compounds read low 0.964 | S. cerevisiae deletion strains, locus YOR080W, strain dia2, active compounds read low 0.977 | S. cerevisiae deletion strains, locus YOR083W, strain WHI5, active compounds read low 0.967 | S. cerevisiae deletion strains, locus YOR106W, strain vam3, active compounds read low 0.889 | S. cerevisiae deletion strains, locus YOR136W, strain idh2, active compounds read low 0.929 | S. cerevisiae deletion strains, locus YOR265W, strain rbl2, active compounds read low 0.982 | S. cerevisiae deletion strains, locus YOR270C, strain vph1, active compounds read low 0.932 | S. cerevisiae deletion strains, locus YOR290C, strain snf2, active compounds read low 0.903 | S. cerevisiae deletion strains, locus YOR316C, strain cot1, active compounds read low 0.962 | S. cerevisiae deletion strains, locus YPL051W, strain arl3, active compounds read low 0.926 | S. cerevisiae deletion strains, locus YPL078C, strain atp4, active compounds read low 0.976 | S. cerevisiae deletion strains, locus YPL106C, strain sse1, active compounds read low 1.01 | S. cerevisiae deletion strains, locus YPL240C, strain hsp82, active compounds read low 0.977 | S. cerevisiae deletion strains, locus YPL241C, strain CIN2, active compounds read low 0.96 | S. cerevisiae deletion strains, locus YPR119W, strain clb2, active compounds read low 0.98 | S. cerevisiae deletion strains, locus YPR141C, strain kar3, active compounds read low 0.959 | S. cerevisiae deletion strains, locus YPR167C, strain met16, active compounds read low 0.947
active: S. cerevisiae deletion strains, locus YJR075W, strain HOC1, active compounds read low 0.771 | S. cerevisiae deletion strains, locus YKL190W, strain CNB1, active compounds read low 0.82 | S. cerevisiae deletion strains, locus YKR001C, strain vps1, active compounds read low 0.754 | S. cerevisiae deletion strains, locus YLR058C, strain SHM2, active compounds read low 0.86 | S. cerevisiae deletion strains, locus YLR262C, strain YPT6 (second series), active compounds read low 0.807 | S. cerevisiae deletion strains, locus YLR268W, strain sec22, active compounds read low 0.784 | S. cerevisiae deletion strains, locus YLR320W, strain mms22, active compounds read low 0.845 | S. cerevisiae deletion strains, locus YLR330W, strain CHS5, active compounds read low 0.753 | S. cerevisiae deletion strains, locus YLR418C, strain cdc73, active compounds read low 0.364 | S. cerevisiae deletion strains, locus YML032C, strain rad52, active compounds read low 0.86 | S. cerevisiae deletion strains, locus YMR223W, strain ubp8, active compounds read low 0.841 | S. cerevisiae deletion strains, locus YMR263W, strain SAP30, active compounds read low 0.848 | S. cerevisiae deletion strains, locus YNL067W, strain RPL9B, active compounds read low 0.742 | S. cerevisiae deletion strains, locus YNL071W, strain lat1, active compounds read low 0.748 | S. cerevisiae deletion strains, locus YNL153C, strain GIM3, active compounds read low 0.826 | S. cerevisiae deletion strains, locus YNL233W, strain BNI4, active compounds read low 0.685 | S. cerevisiae deletion strains, locus YNL298W, strain CLA4, active compounds read low 0.898 | S. cerevisiae deletion strains, locus YNL307C, strain MCK1, active compounds read low 0.166 | S. cerevisiae deletion strains, locus YOL147C, strain pex11, active compounds read low 0.71 | S. cerevisiae deletion strains, locus YOR061W, strain CKA2, active compounds read low 0.514 | S. cerevisiae deletion strains, locus YOR144C, strain elg1, active compounds read low 0.93 | S. cerevisiae deletion strains, locus YOR184W, strain ser1, active compounds read low 0.62 | S. cerevisiae deletion strains, locus YPL055C, strain LGE1, active compounds read low 0.612 | S. cerevisiae deletion strains, locus YPR163C, strain tif3, active compounds read low 0.626 | S. cerevisiae deletion strains, strain wtn01, active compounds read low 0.801 | S. cerevisiae strains, strain wild type, active compounds read low 0.83
